Source: PubChem BioAssay (Tox21)
Records with an inconclusive call do not appear. Active and inactive are the calls of the source. Unless noted, the call rests on the fitted dose curve; in most records, active means well fitted curve in the direction sought with a large enough effect in the repeat runs; inconclusive means weak or mixed curves; inactive means no such curve, though single readings can be large; an effect the other way counts as inactive or inconclusive.

Legend:
[1] = qHTS assay to identify small molecule agonists of the peroxisome proliferator-activated receptor delta (PPARd) signaling pathway - cell viability counter screen (AID 743211); further: on the % scale 0 is the no-effect control and ±100 the full control effect; nearly all actives have a fitted effect of over 55% in size
In short: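 Luminescent ATP viability assay (CellTiter-Glo, 30 min RT) in UAS-bla HEK293H cells carrying the PPAR delta reporter construct, 3000 cells/well, after a 17 h compound treatment at 37 C.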

[2] = target: Peroxisome proliferator-activated receptor delta (Homo sapiens) (UniProt Q03181); assay: qHTS assay to identify small molecule agonists of the peroxisome proliferator-activated receptor delta (PPARd) signaling pathway (AID 743212; calls by dose curve;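 further: HEK293H cells with PPARd UAS beta-lactamase reporter GeneBLAzer system; on the % scale 0 is the no-effect control and ±100 the full control effect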)
Peroxisome proliferator-activated receptor delta (Homo sapiens), sequence (Q03181 whole entry, looked up): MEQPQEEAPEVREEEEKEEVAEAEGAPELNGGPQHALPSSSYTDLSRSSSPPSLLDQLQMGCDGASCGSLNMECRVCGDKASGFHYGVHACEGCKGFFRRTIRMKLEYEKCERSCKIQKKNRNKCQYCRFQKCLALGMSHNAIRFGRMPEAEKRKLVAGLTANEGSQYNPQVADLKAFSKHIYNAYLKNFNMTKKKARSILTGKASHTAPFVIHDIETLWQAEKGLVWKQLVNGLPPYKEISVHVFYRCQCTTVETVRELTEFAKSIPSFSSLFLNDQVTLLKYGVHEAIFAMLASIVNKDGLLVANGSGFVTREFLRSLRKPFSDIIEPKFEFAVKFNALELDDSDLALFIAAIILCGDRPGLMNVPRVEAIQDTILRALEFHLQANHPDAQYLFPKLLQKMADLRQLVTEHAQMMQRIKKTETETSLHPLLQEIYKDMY
In short: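 Beta-lactamase reporter readout: a ratiometric FRET signal from the LiveBLAzer substrate after 2 h at room temperature. Compound exposure at 37 °C in PPARδ-bla HEK293H cells driven by an upstream activator sequence.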

[3] = qHTS assay to identify small molecule antagonists of the peroxisome proliferator-activated receptor delta (PPARd) signaling pathway - cell viability counter screen (AID 743213); further: on the % scale 0 is the no-effect control and ±100 the full control effect; nearly all actives have a fitted effect of over 50% in size
In short: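 Agonist-stimulated (L165041, 300 nM final) HEK293H PPARd UAS-bla cells are exposed to compounds for 17 h at 37 C, and ATP-based luminescence (CellTiter-Glo) from the same wells reports cytotoxicity.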

[4] = target: Peroxisome proliferator-activated receptor delta (Homo sapiens) (UniProt Q03181); assay: qHTS assay to identify small molecule antagonists of the peroxisome proliferator-activated receptor delta (PPARd) signaling pathway (AID 743215; active means well fitted inhibition curve with a large enough effect in the signal ratio in the repeat runs, not every such curve was filed as active; the % refers to the signal ratio; further: series mostly up to about 62 µM; on the % scale 0 is the no-effect control and ±100 the full control effect)
In short: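 Agonist L165041 (300 nM final) added with compound to PPARd-bla HEK293H UAS-bla reporter cells; 17 h incubation at 37 C. Read-out: LiveBLAzer FRET substrate, 2 h at room temperature, fluorescence intensity.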

[5] = target: Bile acid receptor (Homo sapiens) (UniProt Q96RI1); assay: qHTS assay to identify small molecule antagonists of the farnesoid-X-receptor (FXR) signaling pathway (AID 743217; active means well fitted inhibition curve with a large enough effect in the signal ratio in the repeat runs, not every such curve was filed as active; the % refers to the signal ratio; further: on the % scale 0 is the no-effect control and ±100 the full control effect)
Bile acid receptor (Homo sapiens), sequence (Q96RI1 whole entry, looked up): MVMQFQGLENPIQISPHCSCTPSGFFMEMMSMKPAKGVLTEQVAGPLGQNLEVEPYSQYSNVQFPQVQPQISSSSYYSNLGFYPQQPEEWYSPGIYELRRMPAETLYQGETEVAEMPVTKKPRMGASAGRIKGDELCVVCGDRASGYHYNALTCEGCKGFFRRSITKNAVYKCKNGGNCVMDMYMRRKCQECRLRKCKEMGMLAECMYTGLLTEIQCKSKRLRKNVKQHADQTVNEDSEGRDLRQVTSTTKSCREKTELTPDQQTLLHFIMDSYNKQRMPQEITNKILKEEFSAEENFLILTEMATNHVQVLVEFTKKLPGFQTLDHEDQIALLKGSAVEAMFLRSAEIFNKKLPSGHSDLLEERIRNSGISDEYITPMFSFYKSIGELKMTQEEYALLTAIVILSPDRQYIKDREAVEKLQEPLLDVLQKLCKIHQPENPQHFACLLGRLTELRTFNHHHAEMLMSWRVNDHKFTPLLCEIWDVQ
In short: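 Antagonist mode: chenodeoxycholic acid at 50 uM final stimulates a UAS-driven beta-lactamase reporter in HEK 293T FXR-bla cells during 16 h, 37C compound exposure. Read-out is FRET substrate fluorescence after 2 h at room temperature.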

[6] = qHTS assay to identify small molecule agonists of the farnesoid-X-receptor (FXR) signaling pathway - cell viability counter screen (AID 743218); further: nearly all actives have a fitted effect of over 45% in size; further: potency means the concentration at half of the fitted maximal effect
In short: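 Viability counter screen in the same wells: CellTiter-Glo luminescence, 30 min room-temperature incubation, measured after the beta-lactamase read. Cells were GeneBLAzer FXR-UAS-bla HEK 293T, compound-treated 16 h at 37C.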

[7] = target: Bile acid receptor (Homo sapiens) (UniProt Q96RI1); assay: qHTS assay to identify small molecule agonists of the farnesoid-X-receptor (FXR) signaling pathway (AID 743220; active means well fitted activation curve with a large enough effect in the signal ratio in the repeat runs, not every such curve was filed as active; the % refers to the signal ratio; further: on the % scale 0 is the no-effect control and ±100 the full control effect)
In short: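 FXR-UAS-bla HEK 293T cells carrying a UAS-driven beta-lactamase reporter were plated for 5 h at 37C/5% CO2, then exposed to DMSO-dissolved Tox21 10K compounds for 16 h at 37C. A LiveBLAzer B/G FRET substrate was loaded for 2 h at room temperature before fluorescence reading.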

[8] = qHTS assay to identify small molecule antagonists of the farnesoid-X-receptor (FXR) signaling pathway - cell viability counter screen (AID 743221; active means well fitted cell-killing curve with a large enough effect in the repeat runs, not every such curve was filed as active; further: on the % scale 0 is the no-effect control and ±100 the full control effect; nearly all actives have a fitted effect of over 50% in size)
In short: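 In GeneBLAzer FXR-UAS-bla HEK 293T cells stimulated with 50 uM chenodeoxycholic acid (final), compounds acted for 16 h at 37 C. Viability was assessed afterwards by CellTiter-Glo luminescence.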

[9] = target: Vitamin D3 receptor (Homo sapiens) (UniProt P11473); assay: qHTS assay to identify small molecule agonists of the vitamin D receptor (VDR) signaling pathway (AID 743222; calls by dose curve; further: on the % scale 0 is the no-effect control and ±100 the full control effect)
Vitamin D3 receptor (Homo sapiens), sequence (P11473 whole entry, looked up): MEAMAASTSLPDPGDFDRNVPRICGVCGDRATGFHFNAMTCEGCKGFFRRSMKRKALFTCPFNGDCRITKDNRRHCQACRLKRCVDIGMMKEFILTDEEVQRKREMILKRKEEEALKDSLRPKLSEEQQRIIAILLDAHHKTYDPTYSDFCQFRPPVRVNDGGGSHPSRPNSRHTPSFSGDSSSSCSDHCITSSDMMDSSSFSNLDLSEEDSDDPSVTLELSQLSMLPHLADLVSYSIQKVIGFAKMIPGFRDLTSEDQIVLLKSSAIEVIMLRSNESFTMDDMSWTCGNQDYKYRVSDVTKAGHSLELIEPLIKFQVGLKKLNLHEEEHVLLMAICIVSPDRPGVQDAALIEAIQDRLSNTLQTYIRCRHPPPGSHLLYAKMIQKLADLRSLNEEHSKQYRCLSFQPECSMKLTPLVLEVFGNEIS
In short: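 Agonist mode, beta-lactamase reporter: fluorescence from LiveBLAzer B/G FRET substrate (2 h, room temperature) read after 16 h compound treatment at 37 C of VDR-bla cells, which were pre-incubated 4 h after seeding.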

[10] = qHTS assay to identify small molecule agonists of the vitamin D receptor (VDR) signaling pathway - cell viability counter screen (AID 743224); further: series mostly up to about 63 µM; on the % scale 0 is the no-effect control and ±100 the full control effect; nearly all actives have a fitted effect of over 50% in size
In short: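 Counter screen run in the same wells as the VDR-bla reporter assay: CellTiter-Glo luminescence, 30 min at room temperature, after 16 h compound treatment at 37C of cells pre-plated for 4 h.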

[11] = qHTS assay to identify small molecule antagonists of the vitamin D receptor (VDR) signaling pathway - cell viability counter screen (AID 743225); further: on the % scale 0 is the no-effect control and ±100 the full control effect; nearly all actives have a fitted effect of over 50% in size
In short: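 Luminescent cell viability (CellTiter-Glo) in VDR-bla HEK 293T cells after 16 h compound exposure at 37C in the presence of 3 nM final 1-alpha,25-dihydroxy vitamin D3.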

[12] = qHTS assay to identify small molecule agonists of the NFkB signaling pathway (AID 1159509; active means well fitted curve in the direction sought with a large enough effect in the signal ratio in the repeat runs, not every such curve was filed as active; the % refers to the signal ratio)
In short: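 Pathway activation was measured in ME-180 cells stably expressing beta-lactamase under NF-kB response element control. Substrate cleavage was read as the 460/530 nm emission shift after 5 hr compound incubation.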

[13] = qHTS assay to identify small molecule agonists of the NFkB signaling pathway - cell viability counter screen (AID 1159515; calls by dose curve; further: series mostly up to about 61 µM; on the % scale 0 is the no-effect control and ±100 the full control effect; nearly all actives have a fitted effect of over 55% in size)
In short: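 Read by CellTiter-Glo luminescence (30 min, room temperature) in the wells also used for the beta-lactamase FRET read. ME-180 NFkB-bla cells at 2,000 per well were plated overnight, then exposed to compound for 5 hr at 37 C.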

[14] = qHTS assay to identify small molecule agonists of the endoplasmic reticulum stress response signaling pathway - cell viability counter screen (AID 1159517; calls by dose curve; further: nearly all actives have a fitted effect of over 50% in size; further: potency means the concentration at half of the fitted maximal effect)
In short: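 ESRE-bla HeLa cells (1,500/well) were plated overnight at 37 C and exposed to compounds for 5 hr. After the 2 hr beta-lactamase substrate read, CellTiter-Glo went into the same wells, and luminescence was read after 30 min at room temperature.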

[15] = qHTS assay to identify small molecule antagonists of the retinoid-related orphan receptor gamma (ROR-gamma) signaling pathway - cell viability counter screen (AID 1159520)
In short: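 Cytotoxicity was read from cellular ATP (CellTiter-Glo luminescence) after 16 hr at 37 C with 1 uM doxycycline induction. The inducer was added 2 hr after compound transfer to Tet-on ROR gamma CHO cells.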

[16] = target: Nuclear receptor ROR-gamma (Homo sapiens) (UniProt P51449); assay: qHTS assay to identify small molecule antagonists of the retinoid-related orphan receptor gamma (ROR-gamma) signaling pathway (AID 1159521)
In short: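 CHO cells expressing RORγ under a TET-on promoter, luciferase under RORE control. Dox 1 uM final, 16 h; compounds added 2 h prior. Luminescence decrease measured.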

[17] = qHTS assay to identify small molecule agonists of the AP-1 signaling pathway - cell viability counter screen (AID 1159525; calls by dose curve; further: nearly all actives have a fitted effect of over 55% in size)
In short: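 Intracellular ATP by Cell Titer Glo luminescence (30 min, RT) in the same ME-180 AP-1-bla wells after the 5 h compound exposure at 37 °C. Normalised to tetra n-octyl ammonium bromide and DMSO controls.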

[18] = qHTS assay to identify small molecule agonists of the AP-1 signaling pathway (AID 1159526; calls by dose curve; further: on the % scale 0 is the no-effect control and ±100 the full control effect)
[19] = qHTS assay to identify small molecule agonists of the endoplasmic reticulum stress response signaling pathway (AID 1159516; active means well fitted activation curve with a large enough effect in the signal ratio in the repeat runs, not every such curve was filed as active; the % refers to the signal ratio; further: on the % scale 0 is the no-effect control and ±100 the full control effect)
In short: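 Ratiometric FRET readout (405 nm excitation; 460 and 530 nm emission) of a beta-lactamase gene driven by the ER stress response element, after 2 hr substrate loading. HeLa ESRE-bla cells were seeded overnight and treated with compounds for only 5 hr at 37 C.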

[20] = target: Vitamin D3 receptor (Homo sapiens) (UniProt P11473); assay: qHTS assay to identify small molecule antagonists of the vitamin D receptor (VDR) signaling pathway (AID 743223; active means well fitted inhibition curve with a large enough effect in the signal ratio in the repeat runs, not every such curve was filed as active; the % refers to the signal ratio; further: on the % scale 0 is the no-effect control and ±100 the full control effect)
In short: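 Agonist 1alpha,25-dihydroxyvitamin D3 (3 nM in well) was added with each compound to VDR-bla cells preincubated 4 h. Cells stood 16 h at 37C, then FRET substrate 2 h at room temperature; fluorescence intensity recorded.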

CN(C)c1ccc(C=O)cc1
inactive: outcome [1] | outcome [2] | outcome [3] | outcome [4] | Potency [5] | Potency [6] | Potency [7] | outcome [8] | outcome [9] | Potency [10] | outcome [11] | outcome [12] | outcome [13] | Potency [14] | outcome [15] | outcome [16] | outcome [17] | outcome [18]

CN(C)C(=O)CNC(=O)Cc1ccccc1
inactive: outcome [1] | outcome [8] | outcome [9] | Potency [10] | outcome [11] | outcome [12] | outcome [13] | Potency [14] | outcome [15] | outcome [16] | outcome [17] | outcome [18]

C[C@@H](O)[C@H]1C(=O)N2C(C(=O)O)=C(SCCN=CN)C[C@H]12
inactive: outcome [1] | outcome [2] | outcome [3] | outcome [4] | Potency [5] | Potency [6] | Potency [7] | outcome [8] | outcome [12] | outcome [13] | Potency [14] | outcome [15] | outcome [16] | outcome [17] | outcome [18]

CC(=O)CCCCn1c(=O)c2c(ncn2C)n(C)c1=O
inactive: outcome [1] | outcome [2] | outcome [3] | outcome [4] | outcome [8] | outcome [11] | outcome [12] | outcome [13] | outcome [19] | outcome [16] | outcome [17] | outcome [18]

CC(N)C(=O)OC(C)(C)Cc1ccc(Cl)cc1 (stereo not given)
inactive: outcome [2] | outcome [4] | outcome [8] | outcome [9] | outcome [20] | Potency [10] | outcome [12] | outcome [13] | Potency [14] | outcome [15] | outcome [16] | outcome [17] | outcome [18]

CCOC(=O)c1ncn2c1CN(C)C(=O)c1cc(F)ccc1-2
inactive: outcome [1] | outcome [3] | Potency [6] | outcome [8] | outcome [20] | Potency [10] | outcome [12] | outcome [13] | Potency [14] | outcome [15] | outcome [16] | outcome [17] | outcome [18]

O=C(O)C(=O)Cc1ccccc1
inactive: outcome [2] | outcome [3] | outcome [4] | Potency [6] | outcome [8] | outcome [9] | outcome [20] | Potency [10] | outcome [11] | outcome [12] | outcome [13] | outcome [15] | outcome [16] | outcome [17] | outcome [18]

Cc1cc(Cl)c(C)cc1Cl
active: Potency [14] 54.9 µM
inactive: outcome [1] | outcome [3] | Potency [6] | outcome [8] | outcome [9] | Potency [10] | outcome [11] | outcome [12] | outcome [13] | outcome [15] | outcome [16] | outcome [18]

C[Si](C)=O
inactive: activity change, negative = cytotoxicity [1] 1.6% [at 5.95 µM] | activation [2] 0.307% [at 5.95 µM] | viability change, negative = cytotoxic [3] -0.681% [at 6.26 µM] | ratio activity, negative = inhibition [4] 22.7% [at 6.26 µM] | activity change, negative = inhibition [5] 6.53% [at 5.95 µM] | viability change, negative = cytotoxic [6] 5.27% [at 5.95 µM] | activation [7] 2.56% [at 5.95 µM] | activity change, negative = cytotoxicity [8] -2.54% [at 5.95 µM] | activity change, negative = cytotoxicity [10] 2.87% [at 5.95 µM] | viability change, negative = cytotoxic [11] 6.84% [at 6.95 µM] | activation [12] 0.149% [at 6.95 µM] | activity, negative = cytotoxic [13] 10.4% [at 6.95 µM] | activation [19] -1.7% [at 6.95 µM] | activity change, negative = inhibition [16] 3.36% [at 8.39 µM] | viability change, negative = cytotoxic [17] -14.5% [at 6.97 µM] | activation [18] -3.55% [at 6.97 µM]

Cc1ccc2c(c1)OCC(=O)CO2
inactive: outcome [1] | outcome [2] | outcome [3] | outcome [4] | Potency [5] | Potency [6] | Potency [7] | outcome [8] | outcome [9] | outcome [12] | outcome [13] | Potency [14] | outcome [15] | outcome [16] | outcome [17] | outcome [18]

COCCOCCOCCOCCOCCO
inactive: outcome [1] | outcome [2] | outcome [3] | outcome [4] | Potency [6] | outcome [8] | outcome [9] | outcome [20] | Potency [10] | outcome [11] | outcome [12] | outcome [13] | Potency [14] | outcome [15] | outcome [16] | outcome [17] | outcome [18]

COC(=O)c1ccccc1C(=O)c1ccc(OCCN2CCCCC2)cc1
inactive: outcome [2] | outcome [3] | outcome [4] | Potency [5] | Potency [7] | outcome [8] | outcome [9] | outcome [20] | Potency [10] | outcome [12] | outcome [13] | Potency [14] | outcome [15] | outcome [16] | outcome [17] | outcome [18]

C#CC(C)N(C)C(=O)Nc1ccc(Cl)cc1 (stereo not given)
inactive: outcome [1] | outcome [2] | outcome [3] | outcome [4] | Potency [5] | Potency [7] | outcome [8] | outcome [9] | Potency [10] | outcome [11] | outcome [12] | outcome [13] | Potency [14] | outcome [15] | outcome [16] | outcome [17] | outcome [18]
active: Potency [6] 0.436 µM

Cc1c(I)c(=O)n(-c2ccccc2)n1C
inactive: outcome [1] | outcome [2] | outcome [3] | outcome [4] | Potency [6] | outcome [8] | Potency [10] | outcome [11] | outcome [12] | outcome [19] | Potency [14] | outcome [16] | outcome [17] | outcome [18]

C=C(C)C(=O)OCCOP(=O)(O)OCCOC(=O)C(=C)C
inactive: outcome [1] | outcome [2] | outcome [4] | Potency [5] | Potency [6] | Potency [7] | outcome [8] | outcome [9] | Potency [10] | outcome [12] | outcome [19] | Potency [14] | outcome [15] | outcome [16] | outcome [17] | outcome [18]

C=C(C)C(=O)OCCNC(C)(C)C
inactive: outcome [1] | outcome [3] | Potency [6] | outcome [8] | outcome [9] | outcome [20] | Potency [10] | outcome [11] | outcome [12] | Potency [14] | outcome [15] | outcome [16] | outcome [17] | outcome [18]

CNS(=O)(=O)CCc1ccc2[nH]cc(C3CCN(C)CC3)c2c1
inactive: outcome [1] | outcome [2] | outcome [3] | outcome [4] | Potency [6] | outcome [8] | outcome [9] | outcome [20] | Potency [10] | outcome [11] | outcome [13] | outcome [19] | Potency [14] | outcome [15] | outcome [16] | outcome [17] | outcome [18]
